GRP78 ERSR act: ER stress response induction in glioma | U87-MG GRP78 promoter luciferase reporter, 16 h | Potency, µM, hits mostly activators | hit rate 0.02% among 420,000 | AID 602332; further: series mostly up to about 76 µM; nearly all actives have a fitted effect of over 35% in size
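Stably transfected U87-MG human glioma cells carrying a GRP78-based luminescent sensor were seeded at 1000 cells/well, pin-dosed with compounds and incubated 16 h. Luciferase reagent was then added, and end-point luminescence was read after 10 min at room temperature.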
TRHR agonist-1: TRH receptor (human) agonism; activation, % at 2 µM; P34981; TRHR cells, calcium flux fluo-8, FDSS agonist mode; hit rate 0.18% among 360,000; in the data active means activation above about 30%
Target sequence (P34981 whole entry, looked up): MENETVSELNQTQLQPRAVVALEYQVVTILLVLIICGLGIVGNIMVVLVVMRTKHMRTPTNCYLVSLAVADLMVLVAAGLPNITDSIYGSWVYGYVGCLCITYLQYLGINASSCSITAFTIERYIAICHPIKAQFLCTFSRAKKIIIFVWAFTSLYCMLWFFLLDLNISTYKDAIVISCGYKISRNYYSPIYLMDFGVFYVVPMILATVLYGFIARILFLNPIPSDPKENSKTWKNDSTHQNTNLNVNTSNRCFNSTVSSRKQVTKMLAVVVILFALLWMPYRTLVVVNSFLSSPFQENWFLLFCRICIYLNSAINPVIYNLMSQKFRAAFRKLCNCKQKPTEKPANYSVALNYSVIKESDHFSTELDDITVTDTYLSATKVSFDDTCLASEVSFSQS
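Read-out: compound-evoked intracellular calcium rise in TRHR cells, fluo-8 dye, kinetic FDSS fluorescence at 1 s/cycle following a 10-cycle baseline. Cells cultured overnight before dye loading (30 min–1.5 h, RT).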
TRPML1 ag: agonists of human TRPML1 channel; Q9GZU1; TRPML1-expressing cells, Ca2+ dye fluorescence, FDSS; activation, % (concentration not given with the values); hit rate 0.12% among 410,000; AID 624414; in the data active means activation above about 50%; inconclusive means mostly about 30% to 49%
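Kinetic FDSS Ca2+ read in Tet-induced TRPML1-DL cells (ABD Ca8 dye plus quencher, 45-90 min RT loading): baseline, then compound, then 110 s agonist window; EC80 agonist 54-4 at 4uM final added afterwards for a 110 s antagonist window.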
TRHR enhancer-1: allosteric enhancers of human TRH receptor. hit rate 0.66% among 360,000. P34981. enhancement, % at 2 µM. TRHR cells, fluo-8 calcium fluorescence, EC20 TRH enhancement. AID 493056; in the data active means enhancement above about 30%
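Enhancer read-out: after compound pinning and an initial kinetic agonist-mode read, an EC20 of TRH (10 nM final) was injected and fluo-8 calcium signal (Ex 480/Em 530) followed at 1 s/cycle for 100 cycles in TRHR-expressing cells.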
TRPML1 blocker: inhibitors of human TRPML1 channel; Q9GZU1; TRPML1-inducible cells, Ca2+ dye fluorescence, FDSS; hits give low values; inhibition of EC80 agonist-evoked calcium signal; activity change, negative = inhibition, % (test concentration not listed); hit rate 0.02% among 390,000; in the data active means activity change below about -50%; inconclusive means between about -30% and that limit;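 further: stimulus is agonist 54-4 at its EC80 concentration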
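TRPML1-DL cells, Tet-induced overnight (~16 h, 37 °C) at 1,500 cells/well, were loaded with Ca8 no-wash dye plus quencher for 45-90 min at room temperature. Compounds were pinned during FDSS kinetic reading; agonist 54-4 at EC80 (4 uM final) then added.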
TRHR enhancer-2: human TRH receptor allosteric enhancement confirmation; 970 tested, under 10 active; TRH receptor cell assay, enhancer confirmation qHTS; shares compounds with TRHR enhancer-1; activity change, negative = inhibition, % at 46.1 µM; AID 493076;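 further: compound effect scored on response to added TRH at EC20 of 10 nM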
TRHR agonist-2: confirmation of human TRH receptor agonists. AID 493078. Potency, µM (titrated, usually from 46.1 µM), usual class: activators. hit rate 8% among 970. TRHR-expressing cells, agonist activation read-out. shares compounds with TRHR enhancer-1; further: nearly all actives have a fitted effect of over 75% in size
Of the large screens only hits and unclear results are named; the others gave an inactive call (follow-up assays come after a bar, where shown). In the library only some 0.8% were active in any assay of this set; here they are far more common. Unless noted, the call rests on the fitted dose curve; in most records, active means well fitted curve in the direction sought with a large enough effect; inconclusive means small, poorly fitted or top-dose-only effect, or another doubt; inactive means no such curve, though single readings can be large; an effect the other way counts as inactive or inconclusive.

COc1ccccc1NC(=O)CCn1c(=S)oc2ccccc21	none
CCCCn1c(=O)[nH]c2nc3cc(NC(C)=O)ccc3nc2c1=O	none
CCOc1ccc(S(=O)(=O)N2CCN(c3ccc(OC)cc3)CC2)c2cccnc12	TRHR enhancer-1 43.7 | TRHR enhancer-2 inactive | TRHR agonist-2 inactive
COc1cc(OC)cc(C(=O)NCc2cc(C)nc3ccccc23)c1	TRHR agonist-1 33 | TRHR enhancer-2 inactive | TRHR agonist-2 inactive
CCC(=O)N[C@@H]1c2ccccc2C2(CCN(Cc3[nH]c4c(Cl)cccc4c3C)CC2)[C@H]1OC	none (no result: TRHR agonist-1, TRPML1 ag, TRHR enhancer-1, TRPML1 blocker)
Cc1ncc(Cc2ccccc2)c(C2CCN(S(=O)(=O)C[C@]34CC[C@H](CC3=O)C4(C)C)CC2)n1	none (no result: TRHR agonist-1, TRPML1 ag, TRHR enhancer-1, TRPML1 blocker)
COC(=O)C1CCN(Cc2ccc3c(c2)CN(C(=O)c2cc4cc(F)ccc4[nH]2)CCO3)CC1	none (no result: TRHR agonist-1, TRPML1 ag, TRHR enhancer-1, TRPML1 blocker)
CCN(CC)C(=O)C1CCN(c2ncnc3c2cnn3-c2ccc(C)cc2C)CC1	TRHR enhancer-1 44 | TRHR enhancer-2 inactive | TRHR agonist-2 inactive
O=c1[nH]c2cc3ccccc3cc2nc1C(F)(F)F	none | TRHR enhancer-2 inactive | TRHR agonist-2 inconclusive
COc1cc([N+](=O)[O-])c2nccnc2c1	TRHR enhancer-1 44 | TRHR enhancer-2 inactive | TRHR agonist-2 inactive
CCC(=O)Nc1ccc(S(=O)(=O)N2CCCCC2)cc1OC	TRHR enhancer-1 44.3 | TRHR enhancer-2 inactive | TRHR agonist-2 inactive
COc1ccc(CNCC(O)COc2ccc(C)cc2[N+](=O)[O-])cc1 (configuration not stated)	TRHR agonist-1 34 | TRHR enhancer-2 inactive | TRHR agonist-2 inactive
CCCCn1nnnc1NCc1ccc(OC)c(OC)c1OC	TRHR enhancer-1 45 | TRHR enhancer-2 inactive | TRHR agonist-2 inactive
Cn1nc(C(=O)Nc2nc3ccc(S(C)(=O)=O)cc3s2)ccc1=O	TRHR enhancer-1 45 | TRHR enhancer-2 inactive | TRHR agonist-2 inactive
Cc1ccc(O)c(NC(=O)c2ccccc2-c2ccccc2C(=O)O)c1	TRHR enhancer-1 43 | TRHR enhancer-2 inactive | TRHR agonist-2 inactive
CC1CCN(CCCNC(=O)C2CCC(CNS(=O)(=O)c3cccc4nsnc34)CC2)CC1 (configuration not stated)	none
Cc1cc(C=C2C(=O)c3ccccc3C2=O)c(C)n1-c1cccc(C(=O)O)c1	none
O=C(NCCCN1CCCCC1)C1CCC(CNS(=O)(=O)c2cccc3nsnc23)CC1 (configuration not stated)	TRHR enhancer-1 48 | TRHR enhancer-2 inactive | TRHR agonist-2 inactive
CCc1ccc(N2C(=O)CC(c3ccc(F)cc3)C3=C2COC3=O)cc1 (configuration not stated)	TRHR enhancer-1 73 (no result: GRP78 ERSR act, TRPML1 ag, TRPML1 blocker) | TRHR enhancer-2 inactive | TRHR agonist-2 inactive
CCc1nnc(NC(=O)CCC(=O)N2CCN(Cc3cc(Cl)ccc3OC)CC2)s1	TRHR enhancer-1 64 | TRHR enhancer-2 inactive | TRHR agonist-2 inactive
CC1Cc2cc(/C(O)=C3/C(=O)C(=O)N(CCN4CCOCC4)C3c3ccc(C(C)C)cc3)ccc2O1 (configuration not stated)	none
Cc1cc2c(s1)c1cnn(Cc3ccccc3C)c(=O)c1n2C	none (no result: GRP78 ERSR act, TRPML1 ag, TRPML1 blocker)
CO[C@H]1[C@H](NC(=O)C(C)C)c2ccccc2C12CCN(Cc1c(C)nn(C)c1Cl)CC2	none (no result: TRHR agonist-1, TRPML1 ag, TRHR enhancer-1, TRPML1 blocker)
Cn1nnnc1Sc1ncnc2scc(-c3ccc4c(=O)ccoc4c3)c12	none (no result: GRP78 ERSR act, TRPML1 ag, TRPML1 blocker)
COc1cc(=O)n2c(c1C(=O)N(C)Cc1cscn1)CCN(Cc1ccc3c(c1)OCCO3)CC2	none (no result: TRHR agonist-1, TRPML1 ag, TRHR enhancer-1, TRPML1 blocker)
COc1c(C)cc(C(=O)C2CCCN(C(=O)CCc3scnc3C)C2)cc1C (configuration not stated)	TRHR enhancer-1 53 (no result: TRPML1 ag, TRPML1 blocker) | TRHR enhancer-2 inactive | TRHR agonist-2 inactive
CC1Cc2cc(/C(O)=C3/C(=O)C(=O)N(CCN4CCOCC4)C3c3ccc(N(C)C)cc3)ccc2O1 (configuration not stated)	TRHR enhancer-1 41.9 | TRHR enhancer-2 inactive | TRHR agonist-2 inactive
COc1cc(OC)c2nc(-c3cc4c(c(OC)c3)OCCN(Cc3cn(C)nc3C)C4)cc(C)c2c1	none (no result: TRHR agonist-1, TRPML1 ag, TRHR enhancer-1, TRPML1 blocker)
CCCc1nc2cccnc2n1C1CCN(C(=O)CC2NC(=O)c3ccccc32)CC1 (configuration not stated)	none (no result: TRHR agonist-1, TRPML1 ag, TRHR enhancer-1, TRPML1 blocker)

Screening data: PubChem, National Center for Advancing Translational Sciences (NCATS)
